From PubChem BioAssay (Tox21) come the findings set out here.

Results filed as inconclusive are left out. Values without a mark were called inactive. The call rests on the fitted dose curve; in most records, active means well fitted curve in the direction sought with a large enough effect in the repeat runs; inconclusive means weak or mixed curves; inactive means no such curve, though single readings can be large; an effect the other way counts as inactive or inconclusive.
On the % scale 0 is the no-effect control and ±100 the full control effect.

The first experiment in a line: qHTS assay to identify small molecule antagonists of the estrogen related receptor (ERR) signaling pathway - cell viability counter screen (AID 1224818).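 Further: viability measured after 17.5 h of compound exposure.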 The settings on record: ERR reporter cell line viability counter screen; series mostly up to 46.1 µM; viability change, negative = cytotoxic: at the top concentration. The gist of the method:
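Here, ERR cells are plated at 2,000 cells per well, allowed 6 h to attach, and treated with compounds in DMSO for 17.5 h at 37 C. CellTiter-Fluor is then added and fluorescence read after 30 min.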
(Quantitative high-throughput screening tests each substance at several concentrations.)
Consider `COCCOc1cc2ncnc(Cl)c2cc1OCCOC`, for which the “viability change, negative = cytotoxic” value is -11.4%.

On to `C[C@]12C=CC(=O)C=C1CC[C@@H]1C2=CC[C@]2(C)[C@@H](C(=O)CN3CCN(c4cc(N5CCCC5)nc(N5CCCC5)n4)CC3)CC[C@@H]12`, for which the “viability change, negative = cytotoxic” value was -7.41%.

`NC(N)=NCc1cccc(I)c1`: the “viability change, negative = cytotoxic” value was 2.61%.

With `CCN(CC)CCn1c(=O)c(Cc2ccc(OC)cc2)nc2ccccc21`, the “viability change, negative = cytotoxic” value was -9.54%.

For `O=C(Nc1ccc2c(c1)CCN(Cc1ncn[nH]1)C2)c1ccccc1-c1ccc(C(F)(F)F)cc1`, the “viability change, negative = cytotoxic” value was -13.9%.

Turning to `O=C1C2C=CC=CC2=NC(=S)N1CCN1CCC(=C(c2ccc(F)cc2)c2ccc(F)cc2)CC1` (stereo not drawn), the “viability change, negative = cytotoxic” value was 1.15%.

As for `N=C(N)c1ccc(N)cc1`, the “viability change, negative = cytotoxic” value was 6.97%.

`COc1cc(SC)ccc1C(=O)N1CCC(Cc2ccccc2)CC1`: the “viability change, negative = cytotoxic” value was -3.29%.

For the compound `COc1cccc(C(=O)NCCN2CCN(c3ccc(Cl)cc3)CC2)c1`, the “viability change, negative = cytotoxic” value was -9.01%.

For the compound `CC(C)(C)c1ccc(/C=C/C(=O)Nc2ccc3c(c2)OCCO3)cc1`, the “viability change, negative = cytotoxic” value was -14.6%.

As to `Clc1ccc(N2CCN(Cc3cc4ccccn4n3)CC2)cc1`, the “viability change, negative = cytotoxic” value was -2.39%.

As for `CN=c1nc(-c2ccccc2)n(-c2ccccc2)s1`, the “viability change, negative = cytotoxic” value was -9.13%.

Regarding `O=[N+]([O-])c1ccc(CNc2nc(NCc3cccc(C(F)(F)F)c3)nc3nc[nH]c23)cc1`, the “viability change, negative = cytotoxic” value was -15.8%.

As to `COc1cccc(OC)c1OCCNCC1COc2ccccc2O1` (stereo not drawn), the “viability change, negative = cytotoxic” value was 0.0206%.

For `Nc1nc2ccc(Cl)cc2c2nc(-c3ccco3)nn12`, the “viability change, negative = cytotoxic” value was -10.8%.

`CNC(=O)[C@H]1O[C@@H](n2cnc3c(NCc4cccc(I)c4)ncnc32)[C@H](O)C1O` (stereo partly drawn): the “viability change, negative = cytotoxic” value was -4.63%.

As for `O=C1NC(c2cccc([N+](=O)[O-])c2)=CCN1c1ccccc1O`, the “viability change, negative = cytotoxic” value was -13.2%.

With `Cc1ccccc1/C=C/C1=NCCN1`, the “viability change, negative = cytotoxic” value was -14.6%.

Consider `COc1ccc(-c2cc(=O)c3c(O)c(OC)c(OC)cc3o2)cc1O`, for which the “viability change, negative = cytotoxic” value was -26.8%.

As to `CCCCCCN(CCCCCC)C(=O)Cc1c(-c2ccc(F)cc2)[nH]c2ccccc12`, the “viability change, negative = cytotoxic” value is -4.03%.

For `CC(=O)NC[C@H]1CN(c2ccc(N3CCOCC3)c(F)c2)C(=O)O1`, the “viability change, negative = cytotoxic” value was 13.7%.

Regarding `Cc1cccc(C)c1OCC(N)C(C)C` (stereo not drawn), the “viability change, negative = cytotoxic” value was 6%.

With `C[C@@]1(C2CCCC2)Cc2cc(OCC(=O)O)c(Cl)c(Cl)c2C1=O`, the “viability change, negative = cytotoxic” value was -7.05%.

Consider `O=C(CCc1ccncc1)NNC(=O)N1Cc2ccccc2Oc2ccc(Cl)cc21`, for which the “viability change, negative = cytotoxic” value is -7.45%.

Regarding `CCC1(O)CC2CN(CCc3c([nH]c4ccccc34)[C@@](C(=O)OC)(c3cc4c(cc3OC)N(C)C3[C@]45CCN4CC=C[C@@](CC)([C@@H](OC(C)=O)[C@]3(O)C(=O)OC)[C@H]45)C2)C1` (stereo partly drawn), the “viability change, negative = cytotoxic” value is -31.1%.

As to `O=C(CCSCc1ccco1)NNC(=O)N1Cc2ccccc2Oc2ccc(Cl)cc21`, the “viability change, negative = cytotoxic” value is -14.1%.

`Oc1ccc(-c2nc(-c3ccc(F)cc3)c(-c3ccncc3)[nH]2)cc1`: the “viability change, negative = cytotoxic” value was -20.9%.

In the case of `N#Cc1cc([N+](=O)[O-])c2sc(C(N)=O)[n+]([O-])c2c1`, the “viability change, negative = cytotoxic” value was -13.5%.

In the case of `N=C(N)c1ccc(OCCCCCOc2ccc(C(=N)N)cc2)cc1` (tested in a mixture with another compound), the “viability change, negative = cytotoxic” value is -2.46%.

For `c1ccc(C(NCCNC(c2ccccc2)c2ccccc2)c2ccccc2)cc1`, the “viability change, negative = cytotoxic” value was -20.2%.

With `C[C@@H](CN1CCC(Cc2ccccc2)CC1)[C@@H](O)c1ccc(O)cc1`, the “viability change, negative = cytotoxic” value was 4.64%.

For the compound `c1ccc(CN2CCC3(CCCc4ccccc43)CC2)cc1`, the “viability change, negative = cytotoxic” value is -18.9%.

For `CC(C)[C@H](NC(=O)OCc1ccccc1)C(=O)N[C@H](C=O)Cc1ccccc1`, the “viability change, negative = cytotoxic” value was -23.3%.

In the case of `Cn1cc(C(F)(F)F)nc1-c1ccc(OCC(O)CNCCOc2ccc(O)c(C(N)=O)c2)cc1` (stereo not drawn), the “viability change, negative = cytotoxic” value was 3.36%.

For `CN1CCc2cccc3c2C1Cc1ccc(O)c(O)c1-3` (stereo not drawn), the “viability change, negative = cytotoxic” value was -12.3%.

`CCCCCCCC/C=C\CCCCCCCC(=O)NCCc1ccc(O)c(O)c1`: the “viability change, negative = cytotoxic” value is -30.2%.

Regarding `CCCc1c(-c2ccc(O)cc2)nn(-c2ccc(O)cc2)c1-c1ccc(O)cc1`, the “viability change, negative = cytotoxic” value is -11.6%.

With `c1ccc(C(NCc2cccnc2)(c2ccccc2)c2ccccc2)cc1`, the “viability change, negative = cytotoxic” value was -10.5%.

As for `COc1ccc(CCN(C)CCc2ccc(OC)c(OC)c2)cc1OC`, the “viability change, negative = cytotoxic” value was -12.2%.

As to `O=c1cc(N2CCOCC2)oc2c(-c3ccccc3)cccc12`, the “viability change, negative = cytotoxic” value was -20%.

The nature of a further experiment: qHTS assay to identify small molecule agonists of the estrogen related receptor (ERR) signaling pathway (AID 1224820). The settings on record: ERR reporter cell line, luciferase agonist mode; series mostly up to 46.1 µM; activation: at the top concentration. In short, it runs like this: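 ERR reporter cell line (from NTP), 2,000 cells/well, incubated 6 h before compound addition, then 18 h at 37 C. Luminescence measured 30 min after One-Glo reagent at room temperature.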
On to `COCCOc1cc2ncnc(Cl)c2cc1OCCOC`, for which the “activation” value was -73.8%.

As to `C[C@]12C=CC(=O)C=C1CC[C@@H]1C2=CC[C@]2(C)[C@@H](C(=O)CN3CCN(c4cc(N5CCCC5)nc(N5CCCC5)n4)CC3)CC[C@@H]12`, the “activation” value was -44.7%.

Turning to `NC(N)=NCc1cccc(I)c1`, the “activation” value was -56.7%.

For `CCN(CC)CCn1c(=O)c(Cc2ccc(OC)cc2)nc2ccccc21`, the “activation” value was 1.1%.

Turning to `O=C(Nc1ccc2c(c1)CCN(Cc1ncn[nH]1)C2)c1ccccc1-c1ccc(C(F)(F)F)cc1`, the “activation” value was -48.6%.

As for `O=C1C2C=CC=CC2=NC(=S)N1CCN1CCC(=C(c2ccc(F)cc2)c2ccc(F)cc2)CC1` (stereo not drawn), the “activation” value is -55%.

With `N=C(N)c1ccc(N)cc1`, the “activation” value was -36%.

Consider `COc1cc(SC)ccc1C(=O)N1CCC(Cc2ccccc2)CC1`, for which the “activation” value is -63.3%.

For the compound `COc1cccc(C(=O)NCCN2CCN(c3ccc(Cl)cc3)CC2)c1`, the “activation” value is -51.8%.

As for `CC(C)(C)c1ccc(/C=C/C(=O)Nc2ccc3c(c2)OCCO3)cc1`, the “activation” value is -61.9%.

As for `Clc1ccc(N2CCN(Cc3cc4ccccn4n3)CC2)cc1`, the “activation” value was -63.1%.

For `CN=c1nc(-c2ccccc2)n(-c2ccccc2)s1`, the “activation” value is -17.8%.

On to `O=[N+]([O-])c1ccc(CNc2nc(NCc3cccc(C(F)(F)F)c3)nc3nc[nH]c23)cc1`, for which the “activation” value was -67.9%.

As for `COc1cccc(OC)c1OCCNCC1COc2ccccc2O1` (stereo not drawn), the “activation” value was -32.4%.

`Nc1nc2ccc(Cl)cc2c2nc(-c3ccco3)nn12`: the “activation” value was -50%.

Take `CNC(=O)[C@H]1O[C@@H](n2cnc3c(NCc4cccc(I)c4)ncnc32)[C@H](O)C1O` (stereo partly drawn): the “activation” value is -30.4%.

Take `O=C1NC(c2cccc([N+](=O)[O-])c2)=CCN1c1ccccc1O`: the “activation” value was -33%.

As to `Cc1ccccc1/C=C/C1=NCCN1`, the “activation” value is -25.7%.

As to `COc1ccc(-c2cc(=O)c3c(O)c(OC)c(OC)cc3o2)cc1O`, the “activation” value is -41.7%.

Consider `CCCCCCN(CCCCCC)C(=O)Cc1c(-c2ccc(F)cc2)[nH]c2ccccc12`, for which the “activation” value was -60.8%.

As to `CC(=O)NC[C@H]1CN(c2ccc(N3CCOCC3)c(F)c2)C(=O)O1`, the “activation” value is -17.8%.

For `C[C@@]1(C2CCCC2)Cc2cc(OCC(=O)O)c(Cl)c(Cl)c2C1=O`, the “activation” value is -37.5%.

For `O=C(CCc1ccncc1)NNC(=O)N1Cc2ccccc2Oc2ccc(Cl)cc21`, the “activation” value is -34.2%.

Take `CCC1(O)CC2CN(CCc3c([nH]c4ccccc34)[C@@](C(=O)OC)(c3cc4c(cc3OC)N(C)C3[C@]45CCN4CC=C[C@@](CC)([C@@H](OC(C)=O)[C@]3(O)C(=O)OC)[C@H]45)C2)C1` (stereo partly drawn): the “activation” value was -43.2%.

As to `O=C(CCSCc1ccco1)NNC(=O)N1Cc2ccccc2Oc2ccc(Cl)cc21`, the “activation” value was -54.3%.

In the case of `Oc1ccc(-c2nc(-c3ccc(F)cc3)c(-c3ccncc3)[nH]2)cc1`, the “activation” value was -90.5%.

As for `N#Cc1cc([N+](=O)[O-])c2sc(C(N)=O)[n+]([O-])c2c1`, the “activation” value is -18.8%.

As to `N=C(N)c1ccc(OCCCCCOc2ccc(C(=N)N)cc2)cc1` (tested in a mixture with another compound), the “activation” value is -56.8%.

For the compound `c1ccc(C(NCCNC(c2ccccc2)c2ccccc2)c2ccccc2)cc1`, the “activation” value was -36.9%.

Take `C[C@@H](CN1CCC(Cc2ccccc2)CC1)[C@@H](O)c1ccc(O)cc1`: the “activation” value was -38.1%.

Turning to `c1ccc(CN2CCC3(CCCc4ccccc43)CC2)cc1`, the “activation” value was -29.2%.

Consider `CC(C)[C@H](NC(=O)OCc1ccccc1)C(=O)N[C@H](C=O)Cc1ccccc1`, for which the “activation” value is -34.6%.

With `Cn1cc(C(F)(F)F)nc1-c1ccc(OCC(O)CNCCOc2ccc(O)c(C(N)=O)c2)cc1` (stereo not drawn), the “activation” value was -30.6%.

In the case of `CN1CCc2cccc3c2C1Cc1ccc(O)c(O)c1-3` (stereo not drawn), the “activation” value is -27.4%.

Consider `CCCCCCCC/C=C\CCCCCCCC(=O)NCCc1ccc(O)c(O)c1`, for which the “activation” value was -40.1%.

Regarding `CCCc1c(-c2ccc(O)cc2)nn(-c2ccc(O)cc2)c1-c1ccc(O)cc1`, the “activation” value was -23.5%.

In the case of `c1ccc(C(NCc2cccnc2)(c2ccccc2)c2ccccc2)cc1`, the “activation” value is -59.4%.

`O=c1cc(N2CCOCC2)oc2c(-c3ccccc3)cccc12`: the “activation” value is -75.6%.
